Measurements reported in PubChem BioAssay (Tox21).
Records with an inconclusive call do not appear. Entries that show only a call come without a potency. Where a structure was tested more than once in an assay, its records may differ in their call. Activity calls are given as the source filed them. Calls come from the whole dose curve; as a rule, active = well fitted activation curve with a large enough effect in the repeat runs; inconclusive = weak or mixed curves; inactive = flat fitted curve, though single readings scatter.

Assay: A CellTox Green Cytotoxicity Assay to monitor cytotoxicity in HepG2 cells - 24 hour (AID 1224878); note: nearly all actives have a fitted effect of over 45% in size
Details: CellTox Green fluorescence; series mostly up to 76.8 µM
Excerpt: National Center for Advancing Translational Sciences [NCATS]
NIH Chemical Genomics Center [NCGC]
U.S. Environmental Protection Agency [EPA]
National Institutes of Environmental Health Sciences [NIEHS]
National Toxicology Program [NTP]
Cell-based models are critical for drug discovery. Determining the natural cytotoxic effects resulting from test compounds is an essential research activity. A CellTox Green Cytotoxicity Assay to monitor cytotoxicity in real time of continues cell culture during 40 hours of the compound treatment was used to screen Tox21 10K library compounds in HepG2 cells. CellTox Green Cytotoxicity Assay is a nonlytic, homogeneous, biofluorescent method to measure cytotoxicity in cell culture after experimental manipulation. The assay system uses a proprietary asymmetric cyanine dye that is excluded from viable cells but preferentially stains the dead cell's DNA. […] Viable cells produce no appreciable increases in fluorescence. Therefore, the fluorescence signal produced by the binding interaction with dead cell DNA is proportional to cytotoxicity.
The mixture of HepG2 cell suspension and reagents were dispensed at 600cells/6 ul/well in 1536-well tissue culture treated black solid bottom plates using a Multidrop dispenser. After the assay plates were incubated at a 37 C/5% CO2 incubator for 5 hours, 23 nL of compounds dissolved in DMSO, positive and negative controls was transferred to the assay plate by a pintool work station. The plates were incubated at 37 C for 40 hours. The fluorescence intensity were measured at 0h, 8h, 16h, 24h, 32h and 40h time points using ViewLux plate reader during compound treatment.
Potency is the fitted concentration of half-maximal effect.

Structure (SMILES)	Potency
Cc1cc(=O)[nH]c(=S)[nH]1	inactive
Cc1ccc(O)cc1	inactive
CC(C)[C@@H]1CC[C@@H](C)C[C@H]1O	inactive
CCC1(c2ccccc2)C(=O)NCNC1=O	inactive
O=C(O)CCCCCCCC(=O)O	inactive
O=c1cc[nH]c(=S)[nH]1	inactive
CC(O)CN(CCN(CC(C)O)CC(C)O)CC(C)O (stereo not given)	inactive
NS(=O)(=O)c1cc(C(=O)O)c(NCc2ccco2)cc1Cl	17.4 µM (active) and inactive
Cn1cc[nH]c1=S	inactive
CCCCC(CC)COC(=O)/C=C/c1ccc(OC)cc1 (stereo not given)	inactive
c1ccc2[nH]ccc2c1	6.81 µM (active) and inactive
CC(O)C(=O)O (stereo not given)	inactive
Cc1cc(=O)n(-c2ccccc2)n1C	inactive
Cn1c(=O)c2[nH]cnc2n(C)c1=O	inactive
C1N2CN3CN1CN(C2)C3	inactive
O=C(O)/C=C\C(=O)O	inactive
Nc1ccc(C(=O)O)cc1	inactive
OCCc1ccccc1	inactive
CC(=O)Nc1nnc(S(N)(=O)=O)s1	inactive
CCCCC1C(=O)N(c2ccccc2)N(c2ccccc2)C1=O	inactive

Structure (SMILES)	Potency
O=C(c1ccccc1)c1ccccc1	inactive
Cc1ccc(C)c(OCCCC(C)(C)C(=O)O)c1	inactive
O=C(O)CCCCC(=O)O	inactive
NC(=O)c1ccccc1O	inactive
O=C1NC(=O)c2ccccc21	inactive
CCCN(CCC)S(=O)(=O)c1ccc(C(=O)O)cc1	inactive
CC(O)CO (stereo not given)	inactive
CCCCOC(=O)CC(CC(=O)OCCCC)(OC(C)=O)C(=O)OCCCC	inactive
O=C(C1CCCCC1)N1CC(=O)N2CCc3ccccc3C2C1 (stereo not given)	inactive
CC(=O)OCC(COC(C)=O)OC(C)=O	inactive
CC(=O)NS(=O)(=O)c1ccc(N)cc1	inactive
O=S(=O)(O)c1ccc2cc(O)ccc2c1	inactive
O=S(=O)(O)NC1CCCCC1	inactive
CNC[C@H](O)c1cccc(O)c1	inactive
Cc1noc(NS(=O)(=O)c2ccc(N)cc2)c1C	inactive
Oc1ccc(/C=C/c2cc(O)cc(O)c2)cc1	inactive
O=C(O)c1cccnc1	inactive
OC(Cn1cncn1)(Cn1cncn1)c1ccc(F)cc1F	inactive
O=c1ccc2ccccc2o1	inactive
NC(N)=O	inactive
